# Screening results deposited in PubChem BioAssay by National Center for Advancing Translational Sciences (NCATS).
# Rows were chosen to be rich in hits. Some 2.4% of all compounds tested hit in one or more screens of this group.
# FEN1 inh – blocks human flap endonuclease 1 | Potency, µM (titrated, usually from 114 µM), inactives show top-dose activity change, negative = inhibition, most hits filed as inhibitors | actives 0.35% (n = 390,000) | Recombinant FEN1 flap cleavage, fluorescence, 15 min; further: on the % scale 0 is the no-effect control and ±100 the full control effect; nearly all actives have a fitted effect of over 65% in size
# Target sequence (P39748 whole entry, looked up): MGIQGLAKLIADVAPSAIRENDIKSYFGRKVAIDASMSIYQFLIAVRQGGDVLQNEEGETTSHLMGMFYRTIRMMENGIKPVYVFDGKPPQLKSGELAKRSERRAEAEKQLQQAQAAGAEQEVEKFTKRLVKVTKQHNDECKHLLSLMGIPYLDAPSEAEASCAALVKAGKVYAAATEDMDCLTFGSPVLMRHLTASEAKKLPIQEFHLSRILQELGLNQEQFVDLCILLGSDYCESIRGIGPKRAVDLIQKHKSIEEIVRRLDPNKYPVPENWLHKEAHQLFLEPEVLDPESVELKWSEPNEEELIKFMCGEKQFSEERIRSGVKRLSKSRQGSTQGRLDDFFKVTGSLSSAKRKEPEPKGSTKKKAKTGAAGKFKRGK
#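 With each library titrated from low to high concentration, compounds met 10 nM FEN1 for 15 min at room temperature before 50 nM substrate was added; readings at 0 and 15 min fed four-parameter Hill curve fits.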
# TDP1 block – TDP1 (human) enzyme inhibition | Q9NUW8 | recombinant TDP1, AlphaScreen DNA substrate cleavage | Potency, µM (doses to about 130 µM), for the others: top-dose activity change, negative = inhibition, usual class: inhibitors | actives 0.28% (n = 350,000) | AID 485290; further: on the % scale 0 is the no-effect control and ±100 the full control effect; nearly all actives have a fitted effect of over 40% in size
#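 Enzyme-compound mixtures sat 15 min at room temperature, followed by a 5 min reaction with 15 nM final substrate and 10 min with AlphaScreen beads. Recombinant human Tdp1 was used at 1 nM final.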
# Pol iota inh – DNA polymerase iota (human) inhibition; Pol iota fluorescent replication assay, 10 min; Potency, µM (doses to about 115 µM), inactives show at the top dose activity, negative = inhibition, actives largely listed as inhibitors; AID 588590; actives 1% (n = 390,000); Q9UNA4
#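 Pol iota at 10 nM preincubated 15 min with compounds at room temperature; reaction started with fluorescent substrate, 50 nM final. Fluorescence read kinetically at 0 and 10 min; buffer-only wells as negative control.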
# Pol eta inh-1 – blocks human DNA polymerase eta activity | actives 1.2% (n = 390,000) | Potency, µM (highest dose often 114 µM), for inactives: at the top dose activity change, negative = inhibition, usual class: inhibitors | recombinant Pol eta, fluorescent DNA replication assay; further: on the % scale 0 is the no-effect control and ±100 the full control effect
#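 Pol eta at 10 nM preincubated with compounds 15 min at room temperature; reaction started with fluorescent substrate (50 nM final) and read kinetically at 0 and 10 min.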
# Pol beta inh – inhibitors of human DNA polymerase beta; P06746; Pol beta primer extension/strand displacement, fluorescence kinetic; Potency, µM (highest dose often 114 µM), for the others: at the highest dose activity change, negative = inhibition, usual class: inhibitors; actives 1.3% (n = 340,000); AID 485314; further: on the % scale 0 is the no-effect control and ±100 the full control effect
#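 Values derive from four-parameter Hill fits of normalized kinetic data: reads at 0 and 10 min following addition of 50 nM substrate to 10 nM Pol beta preincubated 15 min with compound.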
# Pol kappa inh-1 – blocks human DNA polymerase kappa activity; AID 588579; Potency, µM (titrated, usually from 107 µM), for inactives: at the highest dose activity, negative = inhibition, usual class: inhibitors; actives 0.53% (n = 400,000); purified Pol kappa, fluorescent DNA synthesis assay, 10 min; further: on the % scale 0 is the no-effect control and ±100 the full control effect
#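 Fluorescent qHTS in 1536-well format: enzyme (10 nM) and compound sat 15 min at room temperature before 50 nM substrate (final) was added. Signal taken at 0 and 10 min; no-enzyme buffer wells were negative controls.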
# PGK validate – blocks T. brucei phosphoglycerate kinase; shares compounds with Pol kappa inh-1; TbPGK coupled GAPDH assay, Kinase-Glo luminescence; Potency, µM (doses to about 57.5 µM), for the others: top-dose activity change, negative = inhibition, most hits filed as inhibitors; actives 79% (n = 500); AID 686980; further: on the % scale 0 is the no-effect control and ±100 the full control effect; nearly all actives have a fitted effect of over 65% in size
# Pol iota confirm – Confirm cherry-picked inhibitors of human polymerase iota; shares compounds with Pol kappa inh-1; Pol iota primer extension, TAMRA/BHQ fluorescence; Potency, µM, most hits filed as inhibitors; actives 77% (n = 1,500); AID 720496
# Pol kappa inh-2 – Pol kappa (human) inhibition, cherry-pick confirmation. shares compounds with Pol eta inh-1. purified Pol-kappa, fluorescent strand-displacement substrate. Potency, µM, actives largely listed as inhibitors. actives 76% (n = 920). AID 720501
# Pol eta inh-2 – confirmation of human DNA polymerase eta inhibitors; shares compounds with Pol eta inh-1; AID 720502; actives 64% (n = 2,600); Potency, µM, most hits filed as inhibitors; Pol eta primer extension, TAMRA/BHQ fluorescence, 10 min
# * hit, by the source's call; ? = inconclusive; . = not tested or not shown; [ ] = dose if it differs, or a comment. The call rests on the fitted dose curve; in most records, active means well fitted curve in the direction sought with a large enough effect; inconclusive means small, poorly fitted or top-dose-only effect, or another doubt; inactive means no such curve, though single readings can be large; an effect the other way counts as inactive or inconclusive. Potency means the concentration at half of the fitted maximal effect.
SMILES,FEN1 inh,TDP1 block,Pol iota inh,Pol eta inh-1,Pol beta inh,Pol kappa inh-1,Pol iota confirm,Pol eta inh-2,others
CC(C)CC(NC(=O)c1ccccc1)C(=O)N/N=C/c1ccco1 (stereo not given),-1%,.,?,14µM*,89µM*,?,.,?,PGK validate=?
COc1ccccc1Nc1cc2ccccc2c(=O)[nH]1,.,2%,.,.,.,.,42*,27*,
C#CCOCCOCCOCCNc1nc(N2CCN(C(=O)CCCCCCCCCCNC(=O)Cn3cc(C[C@@H](C)O)nn3)CC2)nc(N2CCN(C(=O)CCCCCCCCCCNC(=O)[C@H](CCCCN)n3cc(CCCC(=O)O)nn3)CC2)n1,1%,6%,-23%,5%,.,-1%,.,.,
Cc1cccc(N2CC(C(=O)Nc3cccc(S(=O)(=O)N4CCCCC4)c3)CC2=O)c1C (stereo not given),-13%,1%,35%,-18%,.,?,.,.,
COCCN(C(=O)c1cc2c(s1)CCC2)c1c(N)n(CC(C)C)c(=O)[nH]c1=O,-2%,?,20µM*,8.9µM*,.,45µM*,21*,48*,Pol kappa inh-2=19*
COc1cccc(OC)c1-c1cc(CCCc2cc(-c3c(OC)cccc3OC)nc3ccccc23)c2ccccc2n1,?,.,?,.,.,2%,.,.,
O=C(O)c1[nH]c2ccccc2c1C(c1cc(Cl)cc([N+](=O)[O-])c1O)c1c(C(=O)O)[nH]c2ccccc12,79µM*,.,18µM*,20µM*,35µM*,50µM*,75*,27*,
Cc1ccc(NS(=O)(=O)c2cccc(C(=O)OCC(=O)NCc3ccco3)c2)cc1,-6%,-1%,?,?,-13%,?,.,.,
Cc1ccccc1Nc1cc(C(=O)NCCCN2CCN(c3cccc(Cl)c3)CC2)c2ccccc2n1,-13%,7%,-7%,-22%,-10%,-27%[60.1 µM],.,.,
COc1ccccc1N1C(=O)c2cccc3c(C(=O)O)ccc(c23)C1=O,1%,4%,-7%,-12%,4%,-9%,.,.,
CC(=O)c1ccc(S(=O)(=O)N2Cc3ccccc3CC2C(=O)O)cc1 (stereo not given),9%,.,?,5µM*,13µM*,50µM*,27*,15*,
CC(C)(CS(=O)(=O)[O-])NC(=O)CC[N+](C)(C)CCO,40µM*,-3%,1.4µM*,0.79µM*,2µM*,22µM*,.,8.5*,PGK validate=3.3µM*
Cc1nc(-c2ccccc2)sc1-c1ccc(SCC(=O)Nc2cccc(C(F)(F)F)c2)nn1,-4%,.,5%,4%,14%,-4%,.,.,
CCn1c(SCC(=O)N/N=C/C(C)=C/c2ccco2)nnc1-c1ccccc1,-21%,.,?,89µM*,?,?,60*,?,
COC(=O)\C(C(C)=O)=C(/C=C/C=C/C=C/N(C)C)N(C)C,?,3.2µM*,4µM*,2.8µM*,10µM*,22µM*,15*,6*,PGK validate=4.1µM*;Pol kappa inh-2=5.3*
Cc1noc(C)c1-c1cc(Nc2ccccc2)ncn1,.,.,.,.,.,-6%[60.1 µM],.,.,
